Screening results deposited in PubChem BioAssay by NMMLSC.
A selection: hits, their analogues and other compounds. The true share with any hit is near 3.5%.
Anthrax LF inh2: Bacillus anthracis LF protease inhibitors, primary screen, biochemical, multiplex microsphere, MLPCN library; Lethal factor (Bacillus anthracis), P15917; multiplex microsphere protease cleavage assay; inhibition, % at 10 µM; actives 0.12% (n = 360,000); AID 588501, 2011
Autofluor counter: flagged as autofluorescent in microsphere protease counterscreen | compound autofluorescence counterscreen, microsphere flow cytometry; active compounds read high | actives 3.1% (n = 360,000) | fluorescence intensity (concentration not given with the values); in the data active = fluorescence intensity above about 16000; inconclusive = no clear call, values can overlap the other calls
BoNT-F LC inh: BoNT/F light chain protease inhibitors, primary screen, biochemical, flow cytometry, MLPCN library; Multiplex microsphere protease cleavage assay; inhibition, % at 10 µM; actives 0.22% (n = 360,000); AID 588497, 2011; in the data active = inhibition above about 35%, passing the limit was not always enough; inconclusive = no clear call, values can overlap the other calls
BoNT-A LC inh2: BoNT/A light chain protease inhibitors, primary screen, biochemical, flow cytometry, MLPCN library; AID 588499, 2011; Botulinum neurotoxin type A light chain protease (Clostridium botulinum A str. ATCC 3502); inhibition, % at 10 µM; multiplex microsphere protease substrate cleavage; actives 0.17% (n = 360,000)
Numbers stand for hits. Rule as the data show it, unless noted: active = inhibition above about 30%; inconclusive = no clear call, values can overlap the other calls; inactive = below that.

What do the screens show for `Nn1c(SCC(=O)Nc2ccc3c(c2)OCO3)nnc1-c1ccccc1`?
Anthrax LF inh2: inactive; Autofluor counter: inactive; BoNT-F LC inh: 57; BoNT-A LC inh2: 45

Results for COc1ccc(-c2cc(C3CCN(c4ccc(C(C)=O)cc4[N+](=O)[O-])CC3)[nH]n2)cc1 ?
Anthrax LF inh2: inactive; Autofluor counter: inactive; BoNT-F LC inh: inactive; BoNT-A LC inh2: inactive

What do the screens show for `Cc1ccc(S(=O)(=O)n2cccc2C)cc1`?
Anthrax LF inh2: inactive; Autofluor counter: inactive; BoNT-F LC inh: inactive; BoNT-A LC inh2: inactive

Results for CCCCOc1ccc(/C=C(\C#N)C(=O)NC2CC2)cc1 ?
Anthrax LF inh2: inconclusive; Autofluor counter: inactive; BoNT-F LC inh: 50; BoNT-A LC inh2: inactive

What do the screens show for `O=C(Nc1ccccc1)c1ccn[nH]1`?
Anthrax LF inh2: inactive; Autofluor counter: inactive; BoNT-F LC inh: inactive; BoNT-A LC inh2: inactive

What do the screens show for `O=C(Cc1ccc([N+](=O)[O-])cc1)NCc1ccncc1`?
Anthrax LF inh2: inactive; Autofluor counter: inactive; BoNT-F LC inh: inactive; BoNT-A LC inh2: inactive

What do the screens show for `CCNC(=S)N/N=C/c1ccc(OCCOc2ccccc2C)cc1`?
Anthrax LF inh2: inactive; Autofluor counter: 23540; BoNT-F LC inh: inactive; BoNT-A LC inh2: inactive

What do the screens show for `Cc1c2c(cc3c1[nH]c1ccccc13)C=NCC2`?
Anthrax LF inh2: inactive; Autofluor counter: 21778; BoNT-F LC inh: inactive; BoNT-A LC inh2: inactive

How did CCN1CCc2c(sc(NC(=S)NC(=O)c3ccc(Cl)cc3)c2C(N)=O)C1 do in these assays?
Anthrax LF inh2: inactive; Autofluor counter: 16287; BoNT-F LC inh: inconclusive; BoNT-A LC inh2: inactive

How did CN(c1cccc(F)c1)c1cc2c(c3c1ccn3C)C1CCC2C1 (centres undefined) do in these assays?
Anthrax LF inh2: inactive; Autofluor counter: inactive; BoNT-F LC inh: inactive; BoNT-A LC inh2: inactive

Results for O=C(NC(Cc1ccccc1)C(=O)NCc1ccccn1)c1ccco1 (centres undefined) ?
Anthrax LF inh2: inactive; Autofluor counter: 17464; BoNT-F LC inh: inactive; BoNT-A LC inh2: inactive

Results for N#CC1=C(N)Oc2cc(O)ccc2C1c1ccccc1 (centres undefined) ?
Anthrax LF inh2: inactive; Autofluor counter: 21140; BoNT-F LC inh: inactive; BoNT-A LC inh2: inactive

How did COc1cc2ccccc2nn1 do in these assays?
Anthrax LF inh2: inactive; Autofluor counter: inactive; BoNT-F LC inh: inactive; BoNT-A LC inh2: inactive

How did Cn1c(NC(=O)c2ccccc2)c(-c2ccccn2)c(=O)c2ccccc21 do in these assays?
Anthrax LF inh2: inactive; Autofluor counter: 20450; BoNT-F LC inh: inactive; BoNT-A LC inh2: inactive

What do the screens show for `CCc1ccc(-c2nc(CN3CCC(C(=O)NCc4ccc(F)cc4)CC3)c(C)o2)cc1`?
Anthrax LF inh2: inactive; Autofluor counter: 24227; BoNT-F LC inh: inactive; BoNT-A LC inh2: inconclusive

How did CN(Cc1cc(=O)[nH]c2ccccc12)C(=O)c1ccccc1 do in these assays?
Anthrax LF inh2: inactive; Autofluor counter: 19977; BoNT-F LC inh: inactive; BoNT-A LC inh2: inactive

Results for O=C(CN1C(=O)COc2ccccc21)N1CCCC1 ?
Anthrax LF inh2: inactive; Autofluor counter: inactive; BoNT-F LC inh: inactive; BoNT-A LC inh2: inactive

What do the screens show for `O=C(NCCCSc1ccccc1)c1cnc(Cl)c(Cl)c1`?
Anthrax LF inh2: inactive; Autofluor counter: inactive; BoNT-F LC inh: inactive; BoNT-A LC inh2: inactive

What do the screens show for `Cc1cc(S(=O)(=O)N2CCCC(C(=O)Nc3ccc(C(=O)O)cc3)C2)ccc1Cl` (centres undefined)?
Anthrax LF inh2: inactive; Autofluor counter: inactive; BoNT-F LC inh: inactive; BoNT-A LC inh2: inactive

How did COc1ccc(/C=C/C(=O)NCC(=O)N=Nc2c(O)[nH]c3ccc([N+](=O)[O-])cc23)cc1 do in these assays?
Anthrax LF inh2: inactive; Autofluor counter: inactive; BoNT-F LC inh: inactive; BoNT-A LC inh2: inactive

How did Cc1cc(Nc2c(C)n(C)n(-c3ccccc3)c2=O)n2c(nc3ccccc32)c1C#N do in these assays?
Anthrax LF inh2: inactive; Autofluor counter: inactive; BoNT-F LC inh: inactive; BoNT-A LC inh2: inactive

Results for C[C@H]1CN([C@@H](C)CO)S(=O)(=O)c2ccc(Br)cc2O[C@H]1CN(C)C(=O)c1cccnc1 ?
Anthrax LF inh2: inactive; Autofluor counter: inactive; BoNT-F LC inh: inactive; BoNT-A LC inh2: inactive

How did Cc1ccc(OCC(=O)Nc2cccc(-c3nnc(-c4ccccc4)o3)c2)c(C)c1 do in these assays?
Anthrax LF inh2: inactive; Autofluor counter: 21189; BoNT-F LC inh: inactive; BoNT-A LC inh2: inconclusive

Results for Nc1nnnn1/N=C/c1ccc(F)cc1 ?
Anthrax LF inh2: inactive; Autofluor counter: inactive; BoNT-F LC inh: inconclusive; BoNT-A LC inh2: inactive

Results for O=C(ON=C1CCN(c2ccc([N+](=O)[O-])cc2)CC1)c1ccccc1 ?
Anthrax LF inh2: inactive; Autofluor counter: 19501; BoNT-F LC inh: inactive; BoNT-A LC inh2: inconclusive

How did CCC(C)Nc1c2c(nc3c(-c4ccccc4)c(C)nn13)CCC2 (centres undefined) do in these assays?
Anthrax LF inh2: inactive; Autofluor counter: 22116; BoNT-F LC inh: inactive; BoNT-A LC inh2: inactive

What do the screens show for `Cc1ccc(N(c2ncnc(N)c2[N+](=O)[O-])C2CCCCC2)cc1`?
Anthrax LF inh2: inactive; Autofluor counter: 23258; BoNT-F LC inh: inactive; BoNT-A LC inh2: inactive

What do the screens show for `CCCC(=O)N1CCCC(c2nc(-c3cccc(OC)c3)no2)C1` (centres undefined)?
Anthrax LF inh2: inactive; Autofluor counter: inactive; BoNT-F LC inh: inactive; BoNT-A LC inh2: inactive

Results for CCOC(=O)c1c(C)c(C(=O)NCc2ccccc2OC)c(C)n1C ?
Anthrax LF inh2: inactive; Autofluor counter: 22066; BoNT-F LC inh: inactive; BoNT-A LC inh2: inactive

What do the screens show for `COc1ccc(Cn2c(CCC(=O)Nc3ccc(CC#N)cc3)nc3cccnc32)cc1`?
Anthrax LF inh2: inactive; Autofluor counter: 22433; BoNT-F LC inh: inactive; BoNT-A LC inh2: inactive

How did CCCc1nc2n[nH]c(N)c2c2c1CCC2 do in these assays?
Anthrax LF inh2: inactive; Autofluor counter: inactive; BoNT-F LC inh: inactive; BoNT-A LC inh2: inactive

What do the screens show for `Cc1cccc(N(C)S(=O)(=O)c2ccc3c(c2)NC(=O)CC(=O)N3)c1`?
Anthrax LF inh2: inactive; Autofluor counter: inactive; BoNT-F LC inh: inactive; BoNT-A LC inh2: inactive

Results for C=CCn1c(SCC(=O)Nc2ccc(C(=O)O)cc2)nnc1-c1cccnc1 ?
Anthrax LF inh2: inactive; Autofluor counter: inactive; BoNT-F LC inh: inactive; BoNT-A LC inh2: inactive

How did Cc1ccc2c(c1)cc1c(=O)n(CC(=O)N3CCCC3)nc(C)n12 do in these assays?
Anthrax LF inh2: inactive; Autofluor counter: inactive; BoNT-F LC inh: inactive; BoNT-A LC inh2: inactive

How did CC1CCCN(C(=O)c2ccc3c(=O)n(Cc4ccc5c(c4)OCO5)c(=S)[nH]c3c2)C1 (centres undefined) do in these assays?
Anthrax LF inh2: inactive; Autofluor counter: 22529; BoNT-F LC inh: inactive; BoNT-A LC inh2: inactive

How did CN(C(=O)COC(=O)COc1ccccc1F)C1CCS(=O)(=O)C1 (centres undefined) do in these assays?
Anthrax LF inh2: inactive; Autofluor counter: inactive; BoNT-F LC inh: 38.4; BoNT-A LC inh2: inactive

How did COc1ccccc1OCCNC(=O)c1cc(F)c(F)cc1Cl do in these assays?
Anthrax LF inh2: inactive; Autofluor counter: inactive; BoNT-F LC inh: inactive; BoNT-A LC inh2: inactive

Results for O=S(=O)(c1cc(Cl)ccc1Br)N1CCCCC1 ?
Anthrax LF inh2: inactive; Autofluor counter: 21533; BoNT-F LC inh: inactive; BoNT-A LC inh2: inactive
